Here are results for 10 compounds from PubChem BioAssay (NCI).

Test systems include SR leukemia; RPMI-8226 leukemia; OVCAR-8 ovarian; OVCAR-5 ovarian; OVCAR-4 ovarian; SK-OV-3 ovarian; IGROV1 ovarian; OVCAR-3 ovarian; HS 578T breast; NCI/ADR-RES ovarian.
Assay in all cases: NCI-60 one-dose screen, 48 h (100 = growth as untreated, 0 = no growth, -100 = all killed)
Holding throughout (settings): 10 µM unless noted

Molecules are shown by their SMILES. The panel holds about 83,000 compounds, 20% with a hit somewhere; the sample as a whole holds those more often.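 Compound tested at a single concentration for 48 hours in 96-well plates; a percent growth value below 10 was scored as active.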 Values without a mark were called inactive. Active and inactive are the calls of the source.

Turning to `N#CSc1c[nH]c2cccc(/C=C/C(=O)/C=C(/C=C/c3cccc4[nH]cc(SC#N)c34)OB(F)F)c12`, the growth in the experiment with SR leukemia was 6.43% (active); with RPMI-8226 leukemia, -6.08% (active); in the experiment on OVCAR-8 ovarian it was -26.1% (active); in the experiment with OVCAR-5 ovarian it was -10.8% (active); in the experiment on OVCAR-4 ovarian, 7.06% (active); with SK-OV-3 ovarian it was 78.7%. Also, the growth is 3.87% (active) with IGROV1 ovarian, 2.33% (active) in the experiment with OVCAR-3 ovarian, 26.3% with HS 578T breast and 25.7% in the experiment on NCI/ADR-RES ovarian.

As to `CCOC(=O)NC(C)C`, the growth with SR leukemia is 112%; in the experiment on RPMI-8226 leukemia it was 113%; with OVCAR-8 ovarian it was 103%; with OVCAR-5 ovarian it was 90.5%; with OVCAR-4 ovarian it was 107%; in the experiment with SK-OV-3 ovarian, 117%. Also, the growth in the experiment with IGROV1 ovarian is 91.2%; in the experiment on OVCAR-3 ovarian, 112%; in the experiment on HS 578T breast, 111%; with NCI/ADR-RES ovarian it was 93.5%.

On to `CCOC(=O)c1cc2c(n1C)-c1nc(NC(C)=O)sc1CCC2`, for which the growth with SR leukemia is 72.6%; in the experiment with RPMI-8226 leukemia it was 79%; in the experiment on OVCAR-8 ovarian it was 71.2%; with OVCAR-5 ovarian, 117%; in the experiment with OVCAR-4 ovarian it was 80.4%; with SK-OV-3 ovarian, 76.1%. Moreover, the growth with IGROV1 ovarian was 69.2%; in the experiment with OVCAR-3 ovarian, 85.7%; in the experiment with HS 578T breast it was 60.5%; in the experiment with NCI/ADR-RES ovarian, 85.1%.

Consider `COc1ccc2c(c1)c(-c1nc(-c3c[nH]c4ccncc34)cs1)cn2C`, for which the growth in the experiment with SR leukemia is -26% (active); with RPMI-8226 leukemia, -36.7% (active); in the experiment on OVCAR-8 ovarian, -52.2% (active); in the experiment on OVCAR-5 ovarian, -72.9% (active); in the experiment with OVCAR-4 ovarian it was -71.4% (active); with SK-OV-3 ovarian it was 106%. In addition, the growth in the experiment on IGROV1 ovarian is -83.8% (active); with OVCAR-3 ovarian, -90.5% (active); in the experiment with HS 578T breast, -48.3% (active); in the experiment with NCI/ADR-RES ovarian it was -52.8% (active).

Regarding `NNc1nc(-c2cccnc2)nc2c1sc(=S)n2-c1ccccc1`, the growth with SR leukemia is 88.3%; with RPMI-8226 leukemia, 106%; in the experiment with OVCAR-8 ovarian it was 92.8%; in the experiment on OVCAR-5 ovarian it was 102%; in the experiment with OVCAR-4 ovarian, 100%; with SK-OV-3 ovarian, 79.6%. Besides, the growth was 97.9% in the experiment on IGROV1 ovarian, 93.1% with OVCAR-3 ovarian, 112% in the experiment on HS 578T breast and 102% in the experiment with NCI/ADR-RES ovarian.

Take `COC(=O)/C=C1/SC(=Nc2cccc(OC)c2)N(CCc2c[nH]c3ccc(O)cc23)C1=O`: the growth in the experiment with SR leukemia was 0.788% (active); with RPMI-8226 leukemia, 16.2%; in the experiment on OVCAR-8 ovarian, 41.6%; in the experiment on OVCAR-5 ovarian, 83.3%; with OVCAR-4 ovarian it was 49.4%; in the experiment on SK-OV-3 ovarian, 101%. In addition, the growth in the experiment on IGROV1 ovarian is 51.8%; in the experiment on OVCAR-3 ovarian, 40.3%; in the experiment on HS 578T breast, 66.5%; with NCI/ADR-RES ovarian, 58.8%.

Consider `COc1ccc(/C=N\Nc2nc(SCCC(C)C)nc(-c3ccc(OC)cc3)c2C#N)cc1`, for which the growth in the experiment on SR leukemia is 4.53% (active); in the experiment with RPMI-8226 leukemia, 54.4%; in the experiment on OVCAR-8 ovarian, 39.5%; with OVCAR-5 ovarian, 63.3%; in the experiment with OVCAR-4 ovarian, -57.2% (active); in the experiment with SK-OV-3 ovarian it was 56.9%. Further, the growth in the experiment with IGROV1 ovarian is 34.5%; in the experiment on OVCAR-3 ovarian it was 12.8%; with HS 578T breast it was 29.4%; in the experiment on NCI/ADR-RES ovarian it was 74.8%.

For the compound `C#CCOC(=O)/C=C/c1cn(-c2ccccc2)nc1-c1ccc(OC)cc1`, the growth is 83.2% with SR leukemia; 105% in the experiment with RPMI-8226 leukemia; 78.5% with OVCAR-8 ovarian; 91% in the experiment on OVCAR-5 ovarian; 90.7% in the experiment with OVCAR-4 ovarian; 89.3% in the experiment with SK-OV-3 ovarian. Besides, the growth was 74% in the experiment with IGROV1 ovarian, 103% in the experiment on OVCAR-3 ovarian, 76.9% with HS 578T breast and 98.4% with NCI/ADR-RES ovarian.

For `COc1ccc(NC(=O)c2sc3nc(C)c(C(=O)/C=C/c4ccccc4)cc3c2N)cc1`, the growth in the experiment on SR leukemia is 14.7%; in the experiment with RPMI-8226 leukemia, -24.4% (active); with OVCAR-8 ovarian, 8.59% (active); in the experiment with OVCAR-5 ovarian, 63.5%; with OVCAR-4 ovarian it was 52.3%; in the experiment with SK-OV-3 ovarian, 103%. The growth in the experiment on IGROV1 ovarian is 17%; with OVCAR-3 ovarian, 0.065% (active); in the experiment with HS 578T breast it was 34%; in the experiment with NCI/ADR-RES ovarian, 15.5%.

`C=C1C(=O)O[C@H]2[C@H]1CC/C(Cn1cc(-c3ccccc3)nn1)=C\CC[C@@]1(C)O[C@@H]21`: the growth in the experiment on SR leukemia was 3.11% (active); with RPMI-8226 leukemia, -20.5% (active); in the experiment on OVCAR-8 ovarian it was 5.7% (active); with OVCAR-5 ovarian it was -2.95% (active); in the experiment on OVCAR-4 ovarian it was 35.9%; with SK-OV-3 ovarian it was 107%. Moreover, the growth with IGROV1 ovarian is 6.52% (active); in the experiment with OVCAR-3 ovarian, -84.3% (active); in the experiment on HS 578T breast, 81.1%; in the experiment with NCI/ADR-RES ovarian, 43.6%.
